This passage reports residual activity results from ChEMBL document CHEMBL2218924, “A broad activity screen in support of a chemogenomic map for kinase signalling research and drug discovery” (Biochem J, 2013).

The target in test [1] is Homeodomain-interacting protein kinase 3 (Homo sapiens) (UniProt Q9H422). As to conditions: at 10 µM; call rule not given here.
Test [2] deals with T1, Serine/threonine-protein kinase haspin (Homo sapiens) (UniProt Q8TF76).
T1 sequence (whole entry): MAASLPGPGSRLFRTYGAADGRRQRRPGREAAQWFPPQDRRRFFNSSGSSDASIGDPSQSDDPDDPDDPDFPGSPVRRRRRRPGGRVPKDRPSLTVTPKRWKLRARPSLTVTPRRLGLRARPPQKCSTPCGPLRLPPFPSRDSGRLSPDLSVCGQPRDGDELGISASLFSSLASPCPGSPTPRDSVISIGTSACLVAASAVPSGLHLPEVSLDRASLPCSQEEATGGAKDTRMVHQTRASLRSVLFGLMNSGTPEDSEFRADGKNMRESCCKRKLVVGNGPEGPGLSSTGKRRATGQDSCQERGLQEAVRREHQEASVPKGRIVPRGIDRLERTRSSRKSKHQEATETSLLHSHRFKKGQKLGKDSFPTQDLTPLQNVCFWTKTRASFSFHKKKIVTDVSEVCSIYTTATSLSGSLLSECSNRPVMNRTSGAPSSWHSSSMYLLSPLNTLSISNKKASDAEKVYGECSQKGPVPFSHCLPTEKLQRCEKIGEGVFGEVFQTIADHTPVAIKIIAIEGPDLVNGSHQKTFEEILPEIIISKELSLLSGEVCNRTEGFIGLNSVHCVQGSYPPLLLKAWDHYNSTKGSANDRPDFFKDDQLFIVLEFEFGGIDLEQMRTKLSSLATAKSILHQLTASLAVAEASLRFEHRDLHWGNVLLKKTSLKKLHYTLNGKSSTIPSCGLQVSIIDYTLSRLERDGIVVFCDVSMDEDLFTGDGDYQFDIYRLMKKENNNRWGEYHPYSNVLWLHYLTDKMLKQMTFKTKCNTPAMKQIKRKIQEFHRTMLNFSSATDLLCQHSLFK
The conditions noted are these: at 1 µM.

Test [3] concerns the target T1, Serine/threonine-protein kinase haspin (Homo sapiens). The conditions noted are these: at 10 µM.
In test [4] the target is Tyrosine-protein kinase HCK (Homo sapiens) (UniProt P08631). The conditions noted are these: at 1 µM.
Test [5] shares this target. The conditions noted are these: at 10 µM.
Test [6] has the same target. As to conditions: at 1 µM. The source holds these as a separate data set.
Test [7] has the same target. The conditions noted are these: at 10 µM. The source holds these as a separate data set.
The target in test [8] is Insulin-like growth factor 1 receptor (Homo sapiens) (UniProt P08069). The conditions noted are these: at 1 µM.
Test [9] has the same target. As to conditions: at 10 µM.
The target of test [10] is T2, Protein kinase C zeta type (Homo sapiens) (UniProt Q05513).
T2 sequence (whole entry): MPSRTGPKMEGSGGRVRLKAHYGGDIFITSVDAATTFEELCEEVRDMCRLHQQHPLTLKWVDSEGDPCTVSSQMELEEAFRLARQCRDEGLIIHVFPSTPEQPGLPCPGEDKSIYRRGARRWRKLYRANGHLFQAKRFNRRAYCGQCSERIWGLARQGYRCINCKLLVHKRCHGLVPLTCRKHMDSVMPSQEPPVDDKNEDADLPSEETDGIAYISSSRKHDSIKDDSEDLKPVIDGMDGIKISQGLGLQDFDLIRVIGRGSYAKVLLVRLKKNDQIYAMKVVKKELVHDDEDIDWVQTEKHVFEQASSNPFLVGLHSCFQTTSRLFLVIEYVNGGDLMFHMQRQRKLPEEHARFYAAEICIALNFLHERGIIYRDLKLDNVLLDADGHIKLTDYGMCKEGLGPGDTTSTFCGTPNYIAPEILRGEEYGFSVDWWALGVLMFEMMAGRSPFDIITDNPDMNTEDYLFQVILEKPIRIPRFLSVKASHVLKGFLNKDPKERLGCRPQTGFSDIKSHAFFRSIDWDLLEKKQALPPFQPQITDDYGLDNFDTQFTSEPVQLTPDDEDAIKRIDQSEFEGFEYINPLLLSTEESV
The conditions noted are these: at 10 µM.

Test [11] addresses Protein kinase C eta type (Homo sapiens) (UniProt P24723). The conditions noted are these: at 1 µM.
Test [12] has the same target. The conditions noted are these: at 10 µM.
Test [13] deals with Protein kinase C theta type (Homo sapiens) (UniProt Q04759). As to conditions: at 1 µM.
The target is the same in test [14]. As to conditions: at 10 µM.
For test [15], the target named is T3, Protein kinase C iota type (Homo sapiens) (UniProt P41743).
T3 sequence (whole entry): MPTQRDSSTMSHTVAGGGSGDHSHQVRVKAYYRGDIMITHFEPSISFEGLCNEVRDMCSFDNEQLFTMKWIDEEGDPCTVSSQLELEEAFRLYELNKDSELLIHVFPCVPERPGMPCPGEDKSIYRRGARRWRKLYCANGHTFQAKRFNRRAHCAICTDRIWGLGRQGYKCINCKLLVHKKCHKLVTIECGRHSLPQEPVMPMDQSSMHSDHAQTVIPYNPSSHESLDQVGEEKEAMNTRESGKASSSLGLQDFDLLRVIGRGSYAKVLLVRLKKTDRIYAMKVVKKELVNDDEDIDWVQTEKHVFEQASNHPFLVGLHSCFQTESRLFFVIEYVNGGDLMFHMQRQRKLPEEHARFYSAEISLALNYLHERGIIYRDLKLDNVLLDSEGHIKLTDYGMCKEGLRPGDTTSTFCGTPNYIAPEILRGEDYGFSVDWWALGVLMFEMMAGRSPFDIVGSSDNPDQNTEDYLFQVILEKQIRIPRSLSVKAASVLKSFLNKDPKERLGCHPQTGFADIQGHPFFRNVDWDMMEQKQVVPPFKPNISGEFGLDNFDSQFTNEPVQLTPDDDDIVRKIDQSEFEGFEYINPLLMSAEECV
The conditions noted are these: at 1 µM.

For test [16], the target named is T3, Protein kinase C iota type (Homo sapiens). As to conditions: at 10 µM.
For test [17], the target named is T4, Serine/threonine-protein kinase D1 (Homo sapiens) (UniProt Q15139).
T4 sequence (whole entry): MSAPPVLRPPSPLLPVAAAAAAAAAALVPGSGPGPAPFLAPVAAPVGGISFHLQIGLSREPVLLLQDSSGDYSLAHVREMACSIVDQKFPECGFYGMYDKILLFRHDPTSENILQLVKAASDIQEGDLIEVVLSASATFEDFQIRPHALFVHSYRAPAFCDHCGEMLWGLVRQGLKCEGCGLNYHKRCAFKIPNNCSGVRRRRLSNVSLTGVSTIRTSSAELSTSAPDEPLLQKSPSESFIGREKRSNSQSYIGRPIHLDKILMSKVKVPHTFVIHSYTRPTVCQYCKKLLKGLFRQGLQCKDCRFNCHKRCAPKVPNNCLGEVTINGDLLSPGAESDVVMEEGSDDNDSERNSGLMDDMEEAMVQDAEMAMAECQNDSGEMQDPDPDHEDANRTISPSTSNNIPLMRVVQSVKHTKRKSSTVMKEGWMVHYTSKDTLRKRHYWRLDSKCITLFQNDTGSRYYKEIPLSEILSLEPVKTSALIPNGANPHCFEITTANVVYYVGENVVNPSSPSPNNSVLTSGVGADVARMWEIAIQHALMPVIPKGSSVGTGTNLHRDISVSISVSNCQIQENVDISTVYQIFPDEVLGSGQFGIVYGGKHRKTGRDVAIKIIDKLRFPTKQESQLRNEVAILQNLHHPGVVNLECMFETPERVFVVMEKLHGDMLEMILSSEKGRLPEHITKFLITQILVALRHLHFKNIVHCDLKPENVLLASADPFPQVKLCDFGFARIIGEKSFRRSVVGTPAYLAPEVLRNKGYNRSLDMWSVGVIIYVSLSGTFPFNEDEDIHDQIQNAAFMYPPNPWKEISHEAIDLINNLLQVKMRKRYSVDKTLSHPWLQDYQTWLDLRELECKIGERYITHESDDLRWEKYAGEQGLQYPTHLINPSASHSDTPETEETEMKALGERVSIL
The conditions noted are these: at 1 µM.

Test [18] addresses T4, Serine/threonine-protein kinase D1 (Homo sapiens). The conditions noted are these: at 10 µM.
For test [19], the target named is T5, Serine/threonine-protein kinase D2 (Homo sapiens) (UniProt Q9BZL6).
T5 sequence (whole entry): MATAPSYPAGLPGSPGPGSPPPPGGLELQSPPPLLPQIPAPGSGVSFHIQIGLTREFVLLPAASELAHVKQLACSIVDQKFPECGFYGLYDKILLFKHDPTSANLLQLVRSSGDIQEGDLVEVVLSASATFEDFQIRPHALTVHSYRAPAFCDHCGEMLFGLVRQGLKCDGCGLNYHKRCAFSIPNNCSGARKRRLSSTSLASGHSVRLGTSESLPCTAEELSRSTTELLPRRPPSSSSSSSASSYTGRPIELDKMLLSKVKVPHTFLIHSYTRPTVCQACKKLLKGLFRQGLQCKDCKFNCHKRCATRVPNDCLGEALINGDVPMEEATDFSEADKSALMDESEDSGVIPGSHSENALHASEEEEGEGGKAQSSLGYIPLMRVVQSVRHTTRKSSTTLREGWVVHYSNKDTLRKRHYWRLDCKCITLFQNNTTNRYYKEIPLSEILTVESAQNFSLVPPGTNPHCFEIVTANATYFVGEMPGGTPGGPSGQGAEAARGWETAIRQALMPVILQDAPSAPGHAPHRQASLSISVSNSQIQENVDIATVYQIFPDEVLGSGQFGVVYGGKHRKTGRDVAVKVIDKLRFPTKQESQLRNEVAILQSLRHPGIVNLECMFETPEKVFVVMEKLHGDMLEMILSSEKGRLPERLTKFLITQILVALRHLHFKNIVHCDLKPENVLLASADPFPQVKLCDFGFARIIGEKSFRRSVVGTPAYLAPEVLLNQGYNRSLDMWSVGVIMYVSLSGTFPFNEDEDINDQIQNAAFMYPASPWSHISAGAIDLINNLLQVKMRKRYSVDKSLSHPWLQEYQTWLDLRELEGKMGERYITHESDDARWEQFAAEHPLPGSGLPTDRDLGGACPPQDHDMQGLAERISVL
The conditions noted are these: at 1 µM.

The target of test [20] is T5, Serine/threonine-protein kinase D2 (Homo sapiens). As to conditions: at 10 µM.

Sequence of Protein kinase C eta type (Homo sapiens) (P24723 whole entry): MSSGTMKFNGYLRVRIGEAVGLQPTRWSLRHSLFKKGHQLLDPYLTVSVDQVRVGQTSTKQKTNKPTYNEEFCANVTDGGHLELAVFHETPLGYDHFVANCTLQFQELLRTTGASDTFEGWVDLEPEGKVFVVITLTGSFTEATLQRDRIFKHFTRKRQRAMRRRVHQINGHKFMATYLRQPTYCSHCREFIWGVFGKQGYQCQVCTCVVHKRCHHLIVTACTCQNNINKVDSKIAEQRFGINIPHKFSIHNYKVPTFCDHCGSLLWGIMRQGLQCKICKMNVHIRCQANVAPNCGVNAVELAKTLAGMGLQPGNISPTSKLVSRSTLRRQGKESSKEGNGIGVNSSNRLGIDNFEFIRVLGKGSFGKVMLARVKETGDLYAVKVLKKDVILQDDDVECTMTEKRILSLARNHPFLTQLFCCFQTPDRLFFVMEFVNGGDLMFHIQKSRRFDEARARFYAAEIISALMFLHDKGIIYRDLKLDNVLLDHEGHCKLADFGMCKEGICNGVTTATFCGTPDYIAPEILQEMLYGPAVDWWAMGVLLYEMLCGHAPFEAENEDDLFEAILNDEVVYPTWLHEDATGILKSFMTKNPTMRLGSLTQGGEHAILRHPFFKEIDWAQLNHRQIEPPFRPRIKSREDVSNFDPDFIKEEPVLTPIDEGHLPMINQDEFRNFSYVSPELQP
Sequence of Tyrosine-protein kinase HCK (Homo sapiens) (P08631 2-526 limits assumed): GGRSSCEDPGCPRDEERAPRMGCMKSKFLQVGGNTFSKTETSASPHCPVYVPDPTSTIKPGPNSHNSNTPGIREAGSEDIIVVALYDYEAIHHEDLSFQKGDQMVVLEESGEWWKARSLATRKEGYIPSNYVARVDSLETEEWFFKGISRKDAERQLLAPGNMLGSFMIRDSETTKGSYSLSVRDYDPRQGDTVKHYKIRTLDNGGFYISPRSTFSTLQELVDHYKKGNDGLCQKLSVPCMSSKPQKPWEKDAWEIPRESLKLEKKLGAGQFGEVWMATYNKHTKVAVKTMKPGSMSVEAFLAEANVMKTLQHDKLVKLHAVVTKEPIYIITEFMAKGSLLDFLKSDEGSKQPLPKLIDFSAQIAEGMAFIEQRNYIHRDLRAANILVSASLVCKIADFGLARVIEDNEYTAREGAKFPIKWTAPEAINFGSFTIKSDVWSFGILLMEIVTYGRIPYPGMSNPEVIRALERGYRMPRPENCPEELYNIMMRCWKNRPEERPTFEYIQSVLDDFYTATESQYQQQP
Sequence of Protein kinase C theta type (Homo sapiens) (Q04759 whole entry, looked up): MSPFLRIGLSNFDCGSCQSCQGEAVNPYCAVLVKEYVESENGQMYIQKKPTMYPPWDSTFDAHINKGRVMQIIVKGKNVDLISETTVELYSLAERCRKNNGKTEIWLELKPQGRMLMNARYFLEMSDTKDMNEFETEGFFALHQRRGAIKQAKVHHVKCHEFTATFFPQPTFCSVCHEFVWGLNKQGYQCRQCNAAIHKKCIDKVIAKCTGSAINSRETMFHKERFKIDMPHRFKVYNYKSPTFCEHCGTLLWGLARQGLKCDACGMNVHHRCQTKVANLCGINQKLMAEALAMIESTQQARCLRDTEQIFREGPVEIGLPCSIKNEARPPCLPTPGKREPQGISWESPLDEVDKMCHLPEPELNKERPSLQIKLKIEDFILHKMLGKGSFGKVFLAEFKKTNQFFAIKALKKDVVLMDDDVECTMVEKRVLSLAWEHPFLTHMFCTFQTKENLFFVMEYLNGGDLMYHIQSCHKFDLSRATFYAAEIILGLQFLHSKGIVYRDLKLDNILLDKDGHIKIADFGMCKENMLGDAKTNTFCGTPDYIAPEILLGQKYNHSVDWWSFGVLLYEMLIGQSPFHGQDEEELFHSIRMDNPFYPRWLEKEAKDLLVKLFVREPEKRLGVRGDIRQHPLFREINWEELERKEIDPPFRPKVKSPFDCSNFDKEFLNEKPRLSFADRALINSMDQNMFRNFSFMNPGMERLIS
Sequence of Insulin-like growth factor 1 receptor (Homo sapiens) (P08069 31-736 limits assumed): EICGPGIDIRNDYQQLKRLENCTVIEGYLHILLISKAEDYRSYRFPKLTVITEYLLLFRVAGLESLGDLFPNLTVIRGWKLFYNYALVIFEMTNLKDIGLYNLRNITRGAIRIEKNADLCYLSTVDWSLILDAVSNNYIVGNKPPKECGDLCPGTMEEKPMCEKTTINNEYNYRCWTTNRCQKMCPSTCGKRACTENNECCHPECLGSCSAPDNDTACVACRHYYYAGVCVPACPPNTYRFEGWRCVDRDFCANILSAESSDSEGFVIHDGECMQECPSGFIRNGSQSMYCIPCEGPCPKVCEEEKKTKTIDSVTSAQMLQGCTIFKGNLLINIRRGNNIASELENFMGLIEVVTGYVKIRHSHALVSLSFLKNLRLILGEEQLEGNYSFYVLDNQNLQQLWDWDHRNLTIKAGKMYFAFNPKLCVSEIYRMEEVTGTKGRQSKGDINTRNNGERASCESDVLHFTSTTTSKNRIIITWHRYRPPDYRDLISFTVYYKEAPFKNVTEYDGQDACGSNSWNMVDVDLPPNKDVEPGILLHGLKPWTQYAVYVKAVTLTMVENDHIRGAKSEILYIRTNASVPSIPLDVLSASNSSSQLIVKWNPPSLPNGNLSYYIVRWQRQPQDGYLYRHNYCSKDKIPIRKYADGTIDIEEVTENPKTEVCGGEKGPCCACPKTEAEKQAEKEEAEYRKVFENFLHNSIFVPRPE
Sequence of Insulin-like growth factor 1 receptor (Homo sapiens) (P08069 741-1367 limits assumed): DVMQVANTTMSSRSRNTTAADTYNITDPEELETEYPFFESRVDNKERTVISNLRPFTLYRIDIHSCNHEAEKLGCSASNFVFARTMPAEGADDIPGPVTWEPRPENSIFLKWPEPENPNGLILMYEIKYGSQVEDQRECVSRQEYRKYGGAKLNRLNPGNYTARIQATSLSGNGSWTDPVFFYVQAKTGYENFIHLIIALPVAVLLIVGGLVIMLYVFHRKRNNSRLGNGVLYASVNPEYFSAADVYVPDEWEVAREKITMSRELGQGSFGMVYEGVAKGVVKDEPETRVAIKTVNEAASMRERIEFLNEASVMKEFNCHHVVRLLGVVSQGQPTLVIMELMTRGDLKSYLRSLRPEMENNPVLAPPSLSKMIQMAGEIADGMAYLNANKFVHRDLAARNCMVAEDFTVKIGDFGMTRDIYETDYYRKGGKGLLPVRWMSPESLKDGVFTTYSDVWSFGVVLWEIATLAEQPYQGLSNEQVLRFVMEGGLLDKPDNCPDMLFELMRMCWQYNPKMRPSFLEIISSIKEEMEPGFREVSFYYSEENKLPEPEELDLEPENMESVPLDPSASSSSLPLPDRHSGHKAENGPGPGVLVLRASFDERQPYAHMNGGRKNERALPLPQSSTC
Sequence of Homeodomain-interacting protein kinase 3 (Homo sapiens) (Q9H422 whole entry, looked up): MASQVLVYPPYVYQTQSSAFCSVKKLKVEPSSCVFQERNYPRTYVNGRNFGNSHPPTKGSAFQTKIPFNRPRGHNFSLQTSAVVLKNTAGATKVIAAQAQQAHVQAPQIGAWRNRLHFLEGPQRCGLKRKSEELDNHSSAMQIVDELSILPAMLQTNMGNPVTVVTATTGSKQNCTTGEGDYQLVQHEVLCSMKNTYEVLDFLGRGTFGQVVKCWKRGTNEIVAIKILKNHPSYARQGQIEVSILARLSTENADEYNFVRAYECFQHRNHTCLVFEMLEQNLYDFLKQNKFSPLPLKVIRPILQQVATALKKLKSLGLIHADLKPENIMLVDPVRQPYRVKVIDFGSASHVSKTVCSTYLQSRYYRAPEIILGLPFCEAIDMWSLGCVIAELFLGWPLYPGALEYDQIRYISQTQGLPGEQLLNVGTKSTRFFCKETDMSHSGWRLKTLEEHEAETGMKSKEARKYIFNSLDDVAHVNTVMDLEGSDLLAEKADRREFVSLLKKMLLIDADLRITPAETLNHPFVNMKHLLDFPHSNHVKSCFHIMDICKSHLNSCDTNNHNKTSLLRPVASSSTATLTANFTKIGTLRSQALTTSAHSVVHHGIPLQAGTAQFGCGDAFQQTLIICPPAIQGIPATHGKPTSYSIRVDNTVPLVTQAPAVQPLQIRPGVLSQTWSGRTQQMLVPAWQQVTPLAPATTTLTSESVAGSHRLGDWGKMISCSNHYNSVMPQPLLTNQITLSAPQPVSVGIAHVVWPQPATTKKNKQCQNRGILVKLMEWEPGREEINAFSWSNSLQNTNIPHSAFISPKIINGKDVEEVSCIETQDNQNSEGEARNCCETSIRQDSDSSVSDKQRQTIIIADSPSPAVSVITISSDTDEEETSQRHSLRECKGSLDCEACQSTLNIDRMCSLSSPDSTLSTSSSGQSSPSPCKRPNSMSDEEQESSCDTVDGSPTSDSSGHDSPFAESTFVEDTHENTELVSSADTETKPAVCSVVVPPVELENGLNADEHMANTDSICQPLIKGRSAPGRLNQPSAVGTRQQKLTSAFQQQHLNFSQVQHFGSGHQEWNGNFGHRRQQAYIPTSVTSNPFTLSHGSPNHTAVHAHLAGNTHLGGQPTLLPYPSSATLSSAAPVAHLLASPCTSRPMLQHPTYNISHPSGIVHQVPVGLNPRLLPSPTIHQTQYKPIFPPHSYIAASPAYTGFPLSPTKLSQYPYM

Take `CCC(=O)Nc1ccc2ncnc(Nc3cccc(Br)c3)c2c1`: the residual activity in test [1] turned out to be 99%; in test [2], 109%; in test [3], 62%; in [4] it was 82%; in [5], 45%; in test [6] it was 86%. Moreover, the residual activity in test [7] is 66%; in test [8] it was 132%; in test [9], 116%; in [10], 119%; in test [11] it was 85%; in test [12] it was 82%. Moreover, the residual activity in test [13] was 96%; in test [14], 95%; in [15] it was 100% (inactive); in test [16], 101%; in [17] it was 85%; in test [18] it was 82%. Moreover, the residual activity in test [19] is 105%; in [20] it was 112%.

Regarding `CC(C)n1cnc2c(NCc3ccccc3)nc(NCCCO)nc21`, the residual activity in test [1] stood at 106%; in [2] it was 101%; in test [3] it was 95%; in test [4] it was 81%; in [5], 70%; in test [6] it was 84%. For the same compound, the residual activity is 81% in test [7]; 78% in test [8]; 103% in test [9]; 107% in [10]; 88% in test [11]; 81% in test [12]. Besides, the residual activity in test [13] was 91%; in test [14], 94%; in test [15], 109% (inactive); in test [16] it was 105%; in test [17], 91%; in test [18] it was 72%. The values for the residual activity in test [19] and in test [20] were 103% and 96%, respectively.

For `CN(C)CCCn1cc(C2=C(c3c[nH]c4ccccc34)C(=O)NC2=O)c2ccccc21`, the residual activity is 35% in test [1]; 43% in [2]; 12% in [3]; 74% in test [4]; 54% in test [5]; 113% in test [6]. Further, the residual activity was 84% in test [7]; 127% in [8]; 16% in test [10]; 74% (inactive) in test [15]; 47% in test [16]; 108% in [17]. Besides, the figures for the residual activity in [18] and in test [20] were 43% and 82%, respectively.

On to `O=C1Nc2ccccc2/C1=C1/Nc2ccccc2/C1=N\OCCC(O)CO` (stereo unspecified), for which the residual activity in [1] worked out at 56%; in [2], 13%; in test [3] it was 11%; in test [4] it was 4%; in test [5], 0%; in test [6], 8%. For the same compound, the residual activity in test [7] is 7%; in [8], 25%; in [9], 2%; in [10] it was 104%; in test [13], 66%; in test [14], 29%. In addition, the residual activity in test [15] is 113% (inactive); in [17] it was 73%; in test [18], 32%; in [19], 101%; in test [20], 76%.
